Results taken from article PMC5540273 (PLoS ONE, 2017).

Assays:
Settings in all cases: concentration: 1 μM, replicates: in singlicate; n = 1
[1] = test system: T1, RSK1(Kin.Dom.1-N-terminal)
T1 construct: gene RPS6KA1

[2] = test system: T2, RSK1(Kin.Dom.2-C-terminal)
T2 construct: gene RPS6KA1

[3] = test system: T3, RSK2(Kin.Dom.1-N-terminal)
T3 construct: gene RPS6KA3

[4] = test system: T4, RSK2(Kin.Dom.2-C-terminal)
T4 construct: gene RPS6KA3

[5] = test system: T5, RSK3(Kin.Dom.1-N-terminal)
T5 construct: gene RPS6KA2

[6] = test system: T6, RSK3(Kin.Dom.2-C-terminal)
T6 construct: gene RPS6KA2

[7] = test system: T7, RSK4(Kin.Dom.1-N-terminal)
T7 construct: gene RPS6KA6

[8] = test system: T8, RSK4(Kin.Dom.2-C-terminal)
T8 construct: gene RPS6KA6

S6K1 = test system: S6K1
SBK1 = test system: SBK1
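Also: KINOMEscan kinase panel screen.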

Compound | %Inh [1] [%] | %Inh [2] [%] | %Inh [3] [%] | %Inh [4] [%] | %Inh [5] [%] | %Inh [6] [%] | %Inh [7] [%] | %Inh [8] [%] | %Inh (S6K1) [%] | %Inh (SBK1) [%]
Cc1ccc(-c2ccc3c(ccc4sc5c(c43)NC[C@@H](C)N=C5N(C)C)n2)cn1 | 0 | 0 | 0 | 0 | 0 | 0 | 0 | 0 | 0 | 0
COC(=O)c1c(-c2ccccc2)c2cc(C)ccc2c(=O)n1Cc1ccccc1 | 0 | 20 | 0 | 0 | 15 | 15 | 0 | 22 | 0 | 0
COC(=O)c1c(-c2ccccc2)c2cc(Br)ccc2c(=O)n1Cc1ccc(S(C)(=O)=O)cc1 | 3 | 14 | 0 | 9 | 14 | 0 | 24 | 6 | 0 | 5
CCC(=O)c1c(-c2ccccc2)c2cc(Cl)ccc2c(=O)n1Cc1cc(S(C)(=O)=O)n(CC(F)F)n1 | 2 | 0 | 5 | 0 | 0 | 0 | 13 | 1 | 0 | 0
CCS(=O)(=O)c1ccc(OC)c(Nc2ncc(-c3ccc(F)cc3)o2)c1.Cl [GW591947] | 11 | 0 | 0 | 22 | 0 | 2 | 0 | 3 | 0 | 0
COc1cccc(C2=C(N(C)c3ccccc3)C(=O)NC2=O)c1 [SB-334865] | 0 | 0 | 0 | 5 | 11 | 5 | 0 | 19 | 10 | 0
CCC(=O)c1c(-c2ccccc2)c2cc(Cl)ccc2c(=O)n1Cc1cc(S(C)(=O)=O)n(CCC(C)(C)O)n1 | 0 | 0 | 9 | 0 | 11 | 5 | 39 | 23 | 0 | 0
Nc1n[nH]c2ncc(-c3ccccc3)cc12 [SB-517081] | 25 | 0 | 10 | 0 | 7 | 0 | 0 | 36 | 8 | 8
O=C(Nc1n[nH]c2nc(-c3ccccc3)c(Cl)cc12)C1CC1 [SB-734909] | 26 | 0 | 29 | 0 | 0 | 7 | 42 | 1 | 44 | 0
COc1cc2ncn(-c3cc(OCCCc4ccccc4)c(C(N)=O)s3)c2cc1OC [GSK205189] | 2 | 10 | 7 | 2 | 0 | 0 | 12 | 18 | 0 | 0
COc1cc2ncn(-c3cc(OCc4ccncc4)c(C(N)=O)s3)c2cc1OC [GSK336313] | 25 | 0 | 6 | 0 | 0 | 0 | 0 | 0 | 0 | 24
CCS(=O)c1ccc(-c2coc3ccc(-c4nnc(C)o4)cc23)cc1 (stereo not drawn) | 0 | 18 | 5 | 0 | 3 | 11 | 18 | 6 | 8 | 0
COc1cc2ncn(-c3cc(OCc4ccncc4Br)c(C(N)=O)s3)c2cc1OC [GW854278] | 0 | 22 | 19 | 0 | 20 | 0 | 25 | 7 | 0 | 2
COc1cc(Nc2ccnc3ccc(C(F)(F)F)cc23)cc(OC)c1OC [GW577382] | 18 | 0 | 98.3 | 32 | 4 | 20 | 0 | 21 | 1 | 5
COc1cc(Nc2nccc(N3CCC(NC(=O)C(C)c4ccc(Cl)cc4)C3)n2)cc(OC)c1OC (stereo not drawn) [GSK1379757] | 21 | 0 | 2 | 1 | 0 | 0 | 0 | 5 | 0 | 12
COc1ccc(-n2cnc3c(N)ncnc32)cc1 [SKF-97236] | 0 | 0 | 11 | 22 | 9 | 0 | 9 | 36 | 9 | 13
CCC(=O)c1c(-c2ccccc2)c2cc(Cl)ccc2c(=O)n1Cc1ccc(C(=O)O)cc1 | 0 | 0 | 0 | 0 | 0 | 0 | 0 | 0 | 0 | 0
O=C(Nc1ccc2c(c1)OCO2)NC1CCN(c2ccnc(NCc3ccc(F)cc3)n2)CC1 [GSK1379859] | 1 | 0 | 3 | 99.5 | 0 | 0 | 0 | 0 | 8 | 11
